Test results published in PubChem BioAssay (NCI).
Compounds without any hit were thinned out: in the full panel of roughly 83,000, 20% have a hit.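 Activity criterion: percent growth below 10, measured after cells in 96-well plates were exposed to a single compound concentration for 48 hours.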 A number with no mark means an inactive call. Calls of active or inactive are those of the source.

Experiments:
Assay in all cases: NCI-60 one-dose screen, 48 h (100 = growth as untreated, 0 = no growth, -100 = all killed)
Settings in all cases: 10 µM unless noted
T-47D breast = test system: T-47D breast
BT-549 breast = test system: BT-549 breast
MDA-MB-435 melanoma = test system: MDA-MB-435 melanoma
SW-620 colon = test system: SW-620 colon
MCF7 breast = test system: MCF7 breast
HCT-116 colon = test system: HCT-116 colon
HCC-2998 colon = test system: HCC-2998 colon
KM12 colon = test system: KM12 colon

| SMILES | growth (T-47D breast) | growth (BT-549 breast) | growth (MDA-MB-435 melanoma) | growth (SW-620 colon) | growth (MCF7 breast) | growth (HCT-116 colon) | growth (HCC-2998 colon) | growth (KM12 colon) |
| --- | --- | --- | --- | --- | --- | --- | --- | --- |
| CN1CCN(C(=O)OCc2ccc3c(Cl)cc(Cl)c(O)c3n2)CC1 | 58.6% | 87% | 60.5% | 52.4% | 43.6% | 32.9% | 74.4% | 48.7% |
| COC(=O)[C@]1(C)CCC[C@]2(C)[C@H]3C[C@H]4C(C(C)C)=C[C@]3(CC[C@H]21)[C@H]1[C@@H]4[C@@H](OCCC#N)CC[C@@H]1OCCC#N | 9.81% (active) | 19.8% | 42.7% | 47.8% | 9.07% (active) | 15.4% | 65.1% | 40.2% |
| CCc1ccc(C(=O)/C=C/C23c4ccccc4C(c4ccccc42)C2C(=O)NC(=O)C23)cc1 (stereo not drawn) | 21.9% | -7.29% (active) | -46.6% (active) | 8.84% (active) | 16.6% | -40% (active) | 24.5% | 11.2% |
| CCCCCC(=O)OCC(=O)O[C@@H]1C[C@]2(C(C)C)O[C@@]1(C)[C@@H]1CC[C@@H](C)[C@H]1[C@@H]2OC(=O)/C=C/c1ccccc1 | 21.4% | 12.6% | 99.4% | 48.9% | 26.8% | 74% | 88.5% | 85% |
| Oc1c(Cl)cc(Cl)c2ccc(Cn3cc(-c4ccc(C(F)(F)F)cc4)nn3)nc12 | 55.4% | 77.7% | 59.5% | 7.74% (active) | 29.4% | 8.81% (active) | 105% | 101% |
| CCOC(=O)Cn1c(O)c(N=Nc2ccc(S(N)(=O)=O)cc2)c2cc(Br)ccc21 | 78.1% | 119% | 92% | 62.7% | 84% | 13.9% | 95.5% | 70.7% |
| CC(C)CCNC(=O)Cn1cccc(NC(=O)OCc2ccccc2)c1=O | 104% | 110% | 115% | 108% | 95.1% | 110% | 103% | 107% |
| Cc1ccc(/C=N/Nc2nc(Nc3ccccc3)nc(-n3nc(C)cc3C)n2)cc1 | 7.35% (active) | -5.91% (active) | 41.8% | 48.8% | 16.4% | 27.6% | 43.1% | 25.6% |
| O=C(COc1ccc(-c2nc3ccccc3[nH]2)cc1)N=Nc1c(O)[nH]c2ccc(Cl)cc12 | 65.4% | 110% | 93.9% | 40.6% | 22.3% | 47.2% | 65.2% | 15.3% |
| C=C1C(=O)O[C@H]2[C@H]1CC/C(COC(=O)NCc1cc[nH]c1)=C\CC[C@@]1(C)O[C@@H]21 | 69.5% | 55.6% | 34.2% | 21.6% | 34.8% | 36.1% | 95% | 78.2% |
| Cc1ccc(-c2nc3nc(-c4ccccc4)nc(N4CCNCC4)c3o2)cc1 | -68.4% (active) | -71.9% (active) | -87.4% (active) | -69.4% (active) | -66.2% (active) | -77.1% (active) | -86.8% (active) | -87.9% (active) |
| COc1cc(CNC(=O)CCCC/C=C/C(C)C)ccc1OCc1nnc(Nc2ccc([N+](=O)[O-])cc2)o1 | 48.6% | 108% | 71.9% | 67.3% | 55.2% | 24.6% | 83.6% | 71.6% |
| CN(C)C1CCN(Cc2ccc(NC(=O)c3cncc(C#Cc4cnc(N)c5ncccc45)c3)cc2C(F)(F)F)CC1 | 93.7% | 104% | -2.09% (active) | 68.1% | 73.6% | 86.7% | 99.6% | 9.65% (active) |
| CCCCC(=O)Nc1ncc(Cc2ccc(Cl)cc2)s1 | 56.4% | 65% | 0.64% (active) | 37.7% | 37.4% | 53.6% | 65.8% | 38.8% |
| O=C1NCCC12CCN(c1c(Cl)cncc1-c1ccc(O)cc1)CC2 | 93.7% | 114% | 100% | 99.6% | 95.4% | 97.3% | 120% | 105% |
| CCOC(=O)c1cnc2ccccc2c1Cl | 102% | 112% | 98.9% | 90.9% | 99.1% | 95.7% | 98.4% | 101% |
| N=C(N)c1ccc(-c2ccc(-c3ccc(Cl)cc3)s2)nc1 | 56.4% | 98% | -15% (active) | -83.5% (active) | -73.3% (active) | -82.3% (active) | -78.2% (active) | -74.8% (active) |
| Cc1cccc(Cl)c1NC(=O)c1ccc2nc(NC(=O)NCCN(C)C)sc2c1 | 88.1% | 82.1% | 47% | 103% | 48.9% | 92.1% | 105% | 97.1% |
| CN1CCN(Cc2ccc(NC(=O)c3cncc(C#Cc4cnc(N)c5ccccc45)c3)cc2C(F)(F)F)CC1 | -60.6% (active) | 25.9% | -88.7% (active) | -73.4% (active) | -76.8% (active) | -60.9% (active) | -92.3% (active) | -86.6% (active) |
| COc1cc(N2C(=O)[C@H](O)C2c2ccc(SC)cc2)cc(OC)c1OC (stereo partly drawn) | 49.2% | -6.32% (active) | -39.5% (active) | 23.7% | 13.5% | 1.16% (active) | 26.1% | 11.8% |
| Cn1c(-c2ccc(Br)cc2)c(O)c(=O)c2c(F)cccc21 | 57.7% | 70.6% | 67.8% | 51% | 37.1% | 35.1% | 64.5% | 53.3% |
| Cc1ccc(Sc2oc(-c3ccc(C)cc3)nc2[P+](c2ccccc2)(c2ccccc2)c2ccccc2)cc1 | 1.57% (active) | -30.9% (active) | -30.3% (active) | -5.3% (active) | -23.8% (active) | 2.12% (active) | 1.79% (active) | -52.8% (active) |
| C=CCn1c(SCC(=O)Nc2ccc(C(=O)/C=C/c3cc4cc(OC)ccc4nc3Cl)cc2)nnc1-c1ccc(Br)cc1 | 77.7% | 79.3% | 91.1% | 92% | 29.6% | -44% (active) | 95.1% | 84.7% |
| CCO/C=N/C1=C(C#N)C(c2ccc(OC)cc2)c2sc3c(F)cccc3c2O1 (stereo not drawn) | 35.4% | 49.8% | -42.8% (active) | 22.4% | 12.9% | 33.8% | 70.8% | 25.3% |
| CN1CCN(C(=O)c2ccc(NC(=O)Nc3ccc(-c4nc(N5CCOCC5)c5cccn5n4)cc3)cc2)CC1 | -34.3% (active) | -9.61% (active) | 0.865% (active) | 11% | 5.32% (active) | 7.02% (active) | 5.54% (active) | 9.01% (active) |
| Cc1c(-c2nc3ccc(F)cc3c(=O)[nH]2)c2ccccc2n1C | 36.1% | 43.8% | -38.8% (active) | 16.1% | 19.1% | 25.1% | 53% | 22% |
| O=C1COCCN1c1ccc(Nc2nc(Cl)nc(OCc3cn(Cc4ccccc4)nn3)n2)cc1 | 68.6% | 90.3% | 96.2% | 88.6% | 62.4% | 91.9% | 63.7% | 90.5% |
| Cc1nc2sc(C(=O)Nc3ccccc3)c(N)c2cc1C(=O)c1ccccc1 | 46.3% | 68.4% | -33.7% (active) | 27.8% | 11.5% | 29.7% | 18.2% | 33.7% |
| CN1C(=O)N(C)C2Nn3c(s/c(=C\c4ccc(C(F)(F)F)cc4)c3=O)=NC21 (stereo not drawn) | 107% | 113% | 91.4% | 101% | 92% | 107% | 113% | 99.7% |
| O=C(Nc1ccc(-c2nc(N3CCOCC3)c3cccn3n2)cc1)Nc1cccnc1 | – | – | – | – | – | – | 12.9% | – |
